# Shown is part of a subset that was picked to be rich in the strongest signals.
# B1: HA-00510 (Pseudomonas aeruginosa), Q02V39_PSEAB (protein)
# chain: GVPIVNIATPNGAGLSNNHFRDYNVGANGLILNNATGKTQGTQLGGIILGNPNLKGQAAQVILNQVTGGNRSTLAGYTEVAGQSARVIVANPHGITCQGCGFINTPRATLTTGKPIMDGQRLERFQVDGGDIVVEGAELNVGNLEQFDLITRSAKLNAKLYAKNLNIVTGRNDVQADSLQATPRAADGSEKPQLAIDSSALGGMYAGAIRLVGTEQGVGVKLAGDMAASGGDIRIDASGKLSLAQASSQGDLKIAAQAVELNGKTYAGGSAEIRSAEELVNRQS
# Legend:
# Test in all cases: glycan array binding signal (z-score within array); higher = stronger binding
# Settings in all cases: glycan notation: IUPAC condensed, linker removed
# [1] = target: Fuc(a1-2)Gal(b1-4)GlcNAc
# Summary of the method: (§1)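 Glycan array data were curated from 3228 arrays in the Consortium for Functional Glycomics database and kept only where the protein sequence was available. Glycan names were converted to IUPAC-condensed notation, and columns mapping to the same glycan were averaged. The binding signal is a within-array Z-score, averaged across arrays of the same protein sequence at different concentrations or buffers and across linkers. Negative Z-scores can be read as non-binding.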
# [2] = target: Fuc(a1-2)Gal(b1-4)GlcNAc(b1-2)[Fuc(a1-2)Gal(b1-4)GlcNAc(b1-4)]Man(a1-3)[Fuc(a1-2)Gal(b1-4)GlcNAc(b1-2)Man(a1-6)]Man(b1-4)GlcNAc(b1-4)GlcNAc
# Summary of the method: as §1
# [3] = target: Fuc(a1-2)Gal(b1-4)[Fuc(a1-3)]GlcNAc
# Summary of the method: as §1
# [4] = target: Fuc(a1-2)Gal6S(b1-3)GlcNAc
# Summary of the method: as §1
# [5] = target: Fuc(a1-2)[Gal(a1-3)]Gal(b1-3)GlcNAc(b1-6)GalNAc
# Summary of the method: as §1
# [6] = target: Fuc(a1-2)[Gal(a1-4)]Gal(b1-4)GlcNAc
# Summary of the method: as §1
# [7] = target: Fuc(a1-2)[GalNAc(a1-3)]Gal(b1-3)GlcNAc(b1-3)GalNAc
# Summary of the method: as §1
# [8] = target: Fuc(a1-3)GlcNAc
# Summary of the method: as §1
# [9] = target: Gal(a1-3)Gal(b1-4)GlcNAc
# Summary of the method: as §1
# [10] = target: Gal(a1-3)[Gal(a1-4)]Gal(b1-4)GlcNAc
# Summary of the method: as §1
# [11] = target: Gal(b1-2)Gal
# Summary of the method: as §1
# [12] = target: Gal(b1-3)GlcNAc(b1-3)Gal(b1-4)GlcNAc(b1-6)[Gal(b1-3)GlcNAc(b1-3)]Gal(b1-4)Glc
# Summary of the method: as §1
# [13] = target: Gal(b1-4)GlcNAc(b1-2)Man(a1-3)Man(b1-4)GlcNAc(b1-4)GlcNAc
# Summary of the method: as §1
# [14] = target: Gal(b1-4)GlcNAc(b1-2)[Gal(b1-4)GlcNAc(b1-4)]Man(a1-3)[GlcNAc(b1-4)][Gal(b1-4)GlcNAc(b1-2)[Gal(b1-4)GlcNAc(b1-6)]Man(a1-6)]Man(b1-4)GlcNAc(b1-4)GlcNAc
# Summary of the method: as §1
# [15] = target: Gal(b1-4)GlcNAc(b1-3)Gal(b1-4)GlcNAc(b1-2)Man(a1-3)[Gal(b1-4)GlcNAc(b1-3)Gal(b1-4)GlcNAc(b1-2)Man(a1-6)]Man(b1-4)GlcNAc(b1-4)GlcNAc
# Summary of the method: as §1
# [16] = target: Gal(b1-4)GlcNAc(b1-3)Gal(b1-4)GlcNAc(b1-3)GalNAc
# Summary of the method: as §1
# [17] = target: Gal(b1-4)GlcNAc(b1-3)Gal(b1-4)GlcNAc(b1-3)[Gal(b1-4)GlcNAc(b1-3)Gal(b1-4)GlcNAc(b1-6)]GalNAc
# Summary of the method: as §1
# [18] = target: Gal(b1-6)Gal
# Summary of the method: as §1
# [19] = target: Gal3S(b1-4)Glc
# Summary of the method: as §1
# [20] = target: Gal3S(b1-4)GlcNAc
# Summary of the method: as §1
# [21] = target: Gal3S(b1-4)[Fuc(a1-3)]Glc6S
# Summary of the method: as §1
# [22] = target: Gal3S4S(b1-4)GlcNAc
# Summary of the method: as §1
# [23] = target: Gal6S(b1-4)GlcNAc
# Summary of the method: as §1
# [24] = target: GalNAc(b1-3)Gal(a1-6)Gal(b1-4)Glc
# Summary of the method: as §1
# [25] = target: GalNAc(b1-4)GlcNAc(b1-2)Man
# Summary of the method: as §1
# [26] = target: Glc(a1-4)Glc(a1-4)Glc(a1-4)Glc
# Summary of the method: as §1
# [27] = target: GlcNAc(a1-4)Gal(b1-4)GlcNAc(b1-3)Gal(b1-4)[Fuc(a1-3)]GlcNAc(b1-3)Gal(b1-4)[Fuc(a1-3)]GlcNAc
# Summary of the method: as §1
# [28] = target: GlcNAc(b1-3)Gal(b1-4)GlcNAc(b1-2)[GlcNAc(b1-3)Gal(b1-4)GlcNAc(b1-6)]Man(a1-6)[GlcNAc(b1-3)Gal(b1-4)GlcNAc(b1-2)Man(a1-3)]Man(b1-4)GlcNAc(b1-4)GlcNAc
# Summary of the method: as §1
# [29] = target: GlcNAc(b1-3)Gal(b1-4)GlcNAc(b1-3)Gal(b1-4)GlcNAc(b1-2)Man(a1-3)[GlcNAc(b1-3)Gal(b1-4)GlcNAc(b1-3)Gal(b1-4)GlcNAc(b1-2)Man(a1-6)]Man(b1-4)GlcNAc(b1-4)GlcNAc
# Summary of the method: as §1
# [30] = target: GlcNAc(b1-3)Gal(b1-4)GlcNAc(b1-3)[GlcNAc(b1-3)Gal(b1-4)GlcNAc(b1-3)]GalNAc
# Summary of the method: as §1
# [31] = target: GlcNAc(b1-4)GlcNAc(b1-4)GlcNAc(b1-4)GlcNAc(b1-4)GlcNAc
# Summary of the method: as §1
# [32] = target: Kdn(a2-6)Gal(b1-4)GlcNAc
# Summary of the method: as §1
# [33] = target: Man(a1-2)Man(a1-3)[Man(a1-6)]Man(a1-6)[Man(a1-2)Man(a1-3)]Man(b1-4)GlcNAc(b1-4)GlcNAc
# Summary of the method: as §1
# [34] = target: Man(a1-3)[Man(a1-6)]Man(a1-6)[Man(a1-3)]Man
# Summary of the method: as §1
# [35] = target: Neu5Ac(a2-3)Gal(b1-3)GalNAc(b1-4)[Neu5Ac(a2-3)]Gal(b1-4)Glc
# Summary of the method: as §1
# [36] = target: Neu5Ac(a2-3)Gal(b1-3)GlcNAc(b1-2)Man
# Summary of the method: as §1
# [37] = target: Neu5Ac(a2-3)Gal(b1-4)GlcNAc(b1-2)Man
# Summary of the method: as §1
# [38] = target: Neu5Ac(a2-3)Gal(b1-4)GlcNAc(b1-2)Man(a1-3)[Neu5Ac(a2-3)Gal(b1-4)GlcNAc(b1-2)Man(a1-6)]Man(b1-4)GlcNAc(b1-4)[Fuc(a1-6)]GlcNAc
# Summary of the method: as §1
# [39] = target: Neu5Ac(a2-3)Gal(b1-4)GlcNAc(b1-2)[Neu5Ac(a2-3)Gal(b1-4)GlcNAc(b1-4)]Man(a1-3)[GlcNAc(b1-4)][Neu5Ac(a2-3)Gal(b1-4)GlcNAc(b1-2)[Neu5Ac(a2-3)Gal(b1-4)GlcNAc(b1-6)]Man(a1-6)]Man(b1-4)GlcNAc(b1-4)GlcNAc
# Summary of the method: as §1
# [40] = target: Neu5Ac(a2-3)Gal(b1-4)GlcNAc(b1-3)Gal(b1-4)GlcNAc(b1-3)Gal(b1-4)GlcNAc(b1-2)Man(a1-3)[Neu5Ac(a2-3)Gal(b1-4)GlcNAc(b1-3)Gal(b1-4)GlcNAc(b1-3)Gal(b1-4)GlcNAc(b1-2)Man(a1-6)]GalNAc
# Summary of the method: as §1
# [41] = target: Neu5Ac(a2-3)Gal(b1-4)GlcNAc(b1-3)Gal(b1-4)GlcNAc(b1-3)[Neu5Ac(a2-3)Gal(b1-4)GlcNAc(b1-3)Gal(b1-4)GlcNAc(b1-6)]GalNAc
# Summary of the method: as §1
# [42] = target: Neu5Ac(a2-3)Gal(b1-4)[Fuc(a1-3)]GlcNAc(b1-2)Man
# Summary of the method: as §1
# [43] = target: Neu5Ac(a2-3)Gal(b1-4)[Fuc(a1-3)]GlcNAc(b1-3)GalNAc
# Summary of the method: as §1
# [44] = target: Neu5Ac(a2-3)[GalNAc(b1-4)]Gal(b1-4)Glc
# Summary of the method: as §1
# [45] = target: Neu5Ac(a2-6)Gal
# Summary of the method: as §1
# [46] = target: Neu5Ac(a2-6)Gal(b1-4)GlcNAc(b1-2)Man
# Summary of the method: as §1
# [47] = target: Neu5Ac(a2-6)Gal(b1-4)GlcNAc(b1-2)Man(a1-3)Man(b1-4)GlcNAc(b1-4)GlcNAc
# Summary of the method: as §1
# [48] = target: Neu5Ac(a2-6)Gal(b1-4)GlcNAc(b1-2)Man(a1-6)[GlcNAc(b1-2)Man(a1-3)]Man(b1-4)GlcNAc(b1-4)GlcNAc
# Summary of the method: as §1
# [49] = target: Neu5Ac(a2-6)Gal(b1-4)GlcNAc(b1-3)Gal(b1-3)GlcNAc
# Summary of the method: as §1
# [50] = target: Neu5Ac(a2-6)Gal(b1-4)GlcNAc(b1-3)Gal(b1-4)GlcNAc(b1-3)Gal(b1-4)GlcNAc(b1-2)Man(a1-3)[Neu5Ac(a2-6)Gal(b1-4)GlcNAc(b1-3)Gal(b1-4)GlcNAc(b1-3)Gal(b1-4)GlcNAc(b1-2)Man(a1-6)]GalNAc
# Summary of the method: as §1
# [51] = target: Neu5Ac(a2-6)Gal(b1-4)GlcNAc(b1-3)Gal(b1-4)GlcNAc(b1-3)[Neu5Ac(a2-6)Gal(b1-4)GlcNAc(b1-3)Gal(b1-4)GlcNAc(b1-6)]GalNAc
# Summary of the method: as §1
# [52] = target: Neu5Ac(a2-8)Neu5Ac
# Summary of the method: as §1
# [53] = target: Neu5Ac(a2-8)Neu5Ac(a2-3)[GalNAc(b1-4)]Gal(b1-4)Glc
# Summary of the method: as §1
# [54] = target: Neu5Ac9Ac(a2-3)Gal(b1-4)GlcNAc
# Summary of the method: as §1
# [55] = target: Neu5Gc(a2-6)GalNAc
# Summary of the method: as §1
# [56] = target: Neu5Gc(b2-6)Gal(b1-4)GlcNAc
# Summary of the method: as §1
binder,measurement,setting,value
B1,glycan array binding signal (z-score),[1],0.548
same,glycan array binding signal (z-score),[2],1.8
same,glycan array binding signal (z-score),[3],-0.457
same,glycan array binding signal (z-score),[4],-1.39
same,glycan array binding signal (z-score),[5],-0.268
same,glycan array binding signal (z-score),[6],0.219
same,glycan array binding signal (z-score),[7],2.45
same,glycan array binding signal (z-score),[8],0.219
same,glycan array binding signal (z-score),[9],0.209
same,glycan array binding signal (z-score),[10],0.326
same,glycan array binding signal (z-score),[11],-0.657
same,glycan array binding signal (z-score),[12],0.121
same,glycan array binding signal (z-score),[13],-0.221
same,glycan array binding signal (z-score),[14],0.347
same,glycan array binding signal (z-score),[15],6.41
same,glycan array binding signal (z-score),[16],3.26
same,glycan array binding signal (z-score),[17],3.88
same,glycan array binding signal (z-score),[18],-0.435
same,glycan array binding signal (z-score),[19],0.114
same,glycan array binding signal (z-score),[20],-0.217
same,glycan array binding signal (z-score),[21],0.258
same,glycan array binding signal (z-score),[22],-0.526
same,glycan array binding signal (z-score),[23],-0.516
same,glycan array binding signal (z-score),[24],-0.551
same,glycan array binding signal (z-score),[25],-1.01
same,glycan array binding signal (z-score),[26],0.18
same,glycan array binding signal (z-score),[27],0.682
same,glycan array binding signal (z-score),[28],0.061
same,glycan array binding signal (z-score),[29],4.3
same,glycan array binding signal (z-score),[30],-0.255
same,glycan array binding signal (z-score),[31],0.345
same,glycan array binding signal (z-score),[32],-0.045
same,glycan array binding signal (z-score),[33],-0.534
same,glycan array binding signal (z-score),[34],-0.502
same,glycan array binding signal (z-score),[35],0.112
same,glycan array binding signal (z-score),[36],-0.852
same,glycan array binding signal (z-score),[37],1.18
same,glycan array binding signal (z-score),[38],0.601
same,glycan array binding signal (z-score),[39],0.048
same,glycan array binding signal (z-score),[40],3.77
same,glycan array binding signal (z-score),[41],-0.447
same,glycan array binding signal (z-score),[42],-1.16
same,glycan array binding signal (z-score),[43],2.86
same,glycan array binding signal (z-score),[44],-0.269
same,glycan array binding signal (z-score),[45],0.437
same,glycan array binding signal (z-score),[46],2.52
same,glycan array binding signal (z-score),[47],-0.14
same,glycan array binding signal (z-score),[48],-0.425
same,glycan array binding signal (z-score),[49],2.34
same,glycan array binding signal (z-score),[50],3.69
same,glycan array binding signal (z-score),[51],2.75
same,glycan array binding signal (z-score),[52],0.611
same,glycan array binding signal (z-score),[53],-0.094
same,glycan array binding signal (z-score),[54],0.419
same,glycan array binding signal (z-score),[55],-0.059
same,glycan array binding signal (z-score),[56],-0.019

# Reference: the supplement of paper PMC8728848
